# Laboratory results as given in PubChem BioAssay.
# A number with no mark means an inactive call.
# Target: NADPH oxidase 4 (Homo sapiens) (UniProt Q9NPH5)
# Assay: compounds shifting NOX4 Amplex Red fluorescence – cell-based, HEK293-NOX4, tetracycline-induced, NOX inhibitor project, primary screen (AID 1160)
# Conditions: HEK293-NOX4, Amplex Red H2O2 fluorescence, 45 min; higher = more signal, called active from +8 up or from −8 down
# Sequence of NADPH oxidase 4 (Homo sapiens) (Q9NPH5 whole entry, looked up): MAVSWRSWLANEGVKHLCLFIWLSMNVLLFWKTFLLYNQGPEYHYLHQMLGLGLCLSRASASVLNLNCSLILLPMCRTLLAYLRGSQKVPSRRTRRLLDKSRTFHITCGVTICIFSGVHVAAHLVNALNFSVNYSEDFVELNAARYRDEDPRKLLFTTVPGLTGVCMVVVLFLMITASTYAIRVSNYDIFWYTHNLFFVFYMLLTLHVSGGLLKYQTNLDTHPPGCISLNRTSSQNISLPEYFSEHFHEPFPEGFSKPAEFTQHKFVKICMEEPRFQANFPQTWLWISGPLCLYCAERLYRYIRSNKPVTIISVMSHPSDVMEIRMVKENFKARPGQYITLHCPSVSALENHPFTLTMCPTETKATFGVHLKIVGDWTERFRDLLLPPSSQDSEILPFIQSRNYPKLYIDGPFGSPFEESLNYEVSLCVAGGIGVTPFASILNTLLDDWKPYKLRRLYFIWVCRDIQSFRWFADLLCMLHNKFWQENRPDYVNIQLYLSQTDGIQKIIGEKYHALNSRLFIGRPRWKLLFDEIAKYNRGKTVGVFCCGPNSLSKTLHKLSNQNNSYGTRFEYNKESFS
row,SMILES,z-score
1,C=CCN1C(=O)[C@@]2(Cc3ccccc31)N=C(c1ccc(OCCCO)cc1)O[C@H]2c1ccccc1,-0.253
2,[N-]=[N+]=Nc1ccccc1[C@@H]1OC(c2ccc(OCCCO)cc2)=N[C@]1(CCS(=O)(=O)c1ccccc1)C(N)=O,2.14
3,CN(C)C(=O)[C@@]1(CCS(=O)(=O)c2ccccc2)COC(c2ccc(OCCCO)cc2)=N1,0.265
4,CCOC(=O)C[C@H]1[C@H](OC(=O)c2cc3ccccc3oc2=O)[C@@H](NC(=O)c2ccccc2)c2cc(OCCCO)ccc2N1C(=O)c1ccc2ccccc2n1,0.43
5,C=CCOC(=O)[C@H]1[C@@H]2C(=O)O[C@@H](c3ccccc3)[C@@H](c3ccccc3)N2[C@@H](c2ccc(OCCOC(=O)[C@H]3C[C@H]4C(=O)N[C@@H](CCCCNC(C)=O)C(=O)N4[C@H]3c3cccc(OCCO)c3)cc2)[C@]12C(=O)Nc1ccccc12,1.93
6,CC(C)C(CO)N1C(=O)[C@@H]2C3C(=O)OCCC/C=C\[C@H]3OC23C=CCN(CCN2CCOCC2)C(=O)[C@@H]13 (stereo partly specified),0.401
7,O=C(NCCN1CCOCC1)C1N=C(c2ccc(OCCCO)cc2)N(c2ccccc2)O1 (stereo unspecified),-0.0142
8,COC(=O)[C@@]1(Cc2ccccc2)[C@H]2c3cc(C(=O)N4CCCC4)n(Cc4ccc(S(C)(=O)=O)cc4)c3C[C@H]2CN1C(=O)c1ccccc1,-1.16
9,O=C1[C@@]23C=C(Br)[C@H](C[C@@H]2CCOC3)[C@@]12CO2,0.723
10,O=C(c1ccccc1)N1C(=O)[C@]2(COC(c3ccc(OCCCO)cc3)=N2)Cc2ccccc21,0.0715
11,Cc1nc2cc(Br)ccc2c(=O)o1,-0.0246
12,CCCCC(CC)C(O)C1C=CC2C(=O)N(Cc3ccccc3)C(=O)C2N1n1cnnc1 (stereo unspecified),-0.476
13,CC(C)C(O)C1C=CC2C(=O)NC(=O)C2N1Nc1ccc(Cl)cc1Cl (stereo unspecified),-4.39
14,COCCOC(=O)N1C(=O)[C@@]2(c3ccccc31)[C@H](c1ccc(O)cc1)N1[C@H](c3ccccc3)[C@H](c3ccccc3)OC(=O)[C@H]1[C@@H]2C(=O)Nc1nc2ccccc2s1,0.449
15,CC(C)C(=C=CC[C@@H](O)c1ccc(OCCO)cc1)C[C@@H](O)COCc1ccccc1,-0.915
16,O=C1C2C=CC(C(O)Cc3ccccc3)N(n3cnnc3)C2C(=O)N1Cc1ccccc1 (stereo unspecified),-1.69
17,COCCOC(=O)N1C(=O)[C@@]2(c3cc(C#Cc4ccc(OC)cc4)ccc31)[C@H](c1ccc(O)cc1)N1[C@H](c3ccccc3)[C@H](c3ccccc3)OC(=O)[C@H]1[C@@H]2C(=O)N1CCc2cc(OC)c(OC)cc2C1,0.398
18,COc1cc2c(cc1O)C(C1CC1)N(Cc1sc3ccccc3c1Cl)CC2 (stereo unspecified),-2.68
19,CC(C)C(=C=CC[C@H](O)c1ccc(OCCO)cc1)CCO,-0.581
20,CC(=O)NCCCC[C@@H]1NC(=O)[C@@H]2C[C@H](C(=O)NCCCCCNC(=O)CS)[C@H](c3cccc(OCCO)c3)N2C1=O,0.489
21,NC(=O)NCC#Cc1ccc2c(c1)[C@]1(C(=O)N2)[C@H](c2ccc(O)cc2)N2[C@H](c3ccccc3)[C@H](c3ccccc3)OC(=O)[C@H]2[C@@H]1C(=O)O,-0.0146
22,COc1cc(Br)cc(C(O)C2C=CC3C(=O)N(C)C(=O)C3N2N2CCCCC2)c1OC (stereo unspecified),-3.5
23,COc1ccc(CCNC(=O)[C@@H]2c3ccccc3C(=O)N(Cc3ccccc3Cl)[C@H]2c2ccc(CO)cc2)cc1,0.151
24,CCCCN1CC=CC23O[C@@H]4C=CCCOC(=O)C4[C@H]2C(=O)N(CCCCCCO)[C@@H]3C1=O (stereo partly specified),-0.13
25,CCOC(=O)C[C@H]1[C@H](OC(=O)c2ccc(C(=O)c3ccccc3)cc2)[C@@H](NC(=O)c2ccccc2)c2cc(OCCCO)ccc2N1C(=O)c1ccc2ccccc2n1,0.923
26,C=CCOC(=O)[C@H]1[C@@H]2C(=O)O[C@@H](c3ccccc3)[C@@H](c3ccccc3)N2[C@@H](c2ccc(OCCOC(=O)[C@H]3C[C@H]4C(=O)N[C@@H](CCCC[N+](C)(C)C)C(=O)N4[C@H]3c3ccc(O)cc3)cc2)[C@]12C(=O)Nc1ccc(I)cc12,0.72
